Records with an inconclusive call do not appear. The source made the active and inactive calls. How the source made its calls: active means hit-call score of the fitted dose curve at least 0.9, where 1 is the maximum; inconclusive means response in the unintended direction; inactive means score below 0.9.

The test deals with human AKT serine/threonine Kinase 3 (AKT3), AKT3 (gene 10000) (UniProt Q9Y243). Put plainly: NVS_ENZ_hAKT3: NovaScreen (NVS) Enzymatic Assay for human AKT serine/threonine Kinase 3 (AKT3). As to the method: NVS_ENZ_hAKT3 is a biochemical, single-readout assay that uses extracted gene-proteins in a cell-free assay. Measurements were taken 1 hour after chemical dosing in a 384-well plate.NVS_ENZ_hAKT3 is one of one assay component(s) measured or calculated from the NVS_ENZ_hAKT3 assay. It is designed to make measurements of enzyme activity, a form of enzyme reporter, as detected with fluorescence intensity signals by Fluorescence and electrophoretic mobility shift technology.Data from the assay component NVS_ENZ_hAKT3 was analyzed into 1 assay endpoint. This assay endpoint, NVS_ENZ_hAKT3, was analyzed in the positive analysis fitting direction relative to DMSO as the negative control and baseline of activity. Using a type of enzyme reporter, loss-of-signal activity can be used to understand changes in the enzymatic activity as they relate to the gene AKT3. Furthermore, this assay endpoint can be referred to as a primary readout, because this assay has produced multiple assay endpoints where this one serves a enzymatic activity function. To generalize the intended target to other relatable targets, this assay endpoint is annotated to the kinase intended target family, where the subfamily is serine/threonine kinase. […]
human AKT serine/threonine Kinase 3 (AKT3), AKT3 (gene 10000), sequence (Q9Y243 whole entry, looked up): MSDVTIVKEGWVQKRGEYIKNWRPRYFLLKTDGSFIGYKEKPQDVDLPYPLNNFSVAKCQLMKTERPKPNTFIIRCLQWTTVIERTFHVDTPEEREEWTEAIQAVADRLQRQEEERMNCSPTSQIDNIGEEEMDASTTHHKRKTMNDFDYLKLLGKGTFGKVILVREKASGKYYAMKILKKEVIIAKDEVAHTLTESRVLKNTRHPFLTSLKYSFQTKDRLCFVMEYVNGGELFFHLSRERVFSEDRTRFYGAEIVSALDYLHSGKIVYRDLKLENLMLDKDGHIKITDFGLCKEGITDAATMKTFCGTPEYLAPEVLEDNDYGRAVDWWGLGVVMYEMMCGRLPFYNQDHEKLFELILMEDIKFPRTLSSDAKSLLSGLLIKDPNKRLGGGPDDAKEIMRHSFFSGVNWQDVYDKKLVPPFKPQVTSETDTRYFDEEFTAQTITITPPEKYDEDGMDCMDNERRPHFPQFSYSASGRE
`CN(C)C(=S)SSC(=S)N(C)C`: the molecule was called inactive. With `S=C([S-])NCCNC(=S)[S-].[Mn+2]`, the AC50 is 25 µM (active).

The values are drawn from PubChem BioAssay AID2283127 (EPA ToxCast).
